# Source: PubChem BioAssay (Tox21)
# Inconclusive results are not listed. Activity calls are given as the source filed them. The call rests on the fitted dose curve; in most records, active means well fitted inhibition curve with a large enough effect in the signal ratio in the repeat runs (not every such curve was filed as active); inconclusive means weak or mixed curves, or effect the other way; inactive means no such curve, though single readings can be large or run the other way; the % refers to the signal ratio.
# Molecular target: Vitamin D3 receptor (Homo sapiens) (UniProt P11473)
# Sequence (P11473 whole entry, looked up): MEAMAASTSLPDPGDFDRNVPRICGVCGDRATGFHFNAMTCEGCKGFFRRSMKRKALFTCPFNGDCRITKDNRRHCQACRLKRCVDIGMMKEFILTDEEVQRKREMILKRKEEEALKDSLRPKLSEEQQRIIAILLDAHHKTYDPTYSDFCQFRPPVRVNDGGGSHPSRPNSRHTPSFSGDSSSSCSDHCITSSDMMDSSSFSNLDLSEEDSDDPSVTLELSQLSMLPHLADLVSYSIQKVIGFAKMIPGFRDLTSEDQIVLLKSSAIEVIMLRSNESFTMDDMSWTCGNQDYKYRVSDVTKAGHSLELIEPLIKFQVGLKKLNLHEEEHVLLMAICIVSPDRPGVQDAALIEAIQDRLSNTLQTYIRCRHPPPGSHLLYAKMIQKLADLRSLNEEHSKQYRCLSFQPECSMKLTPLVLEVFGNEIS
# Assay: qHTS assay to identify small molecule antagonists of the vitamin D receptor (VDR) signaling pathway (AID 743223)
# Settings: VDR-UAS-bla HEK293T, beta-lactamase FRET ratio, 16 h; series mostly up to 61 µM
# From the text: U.S. Tox21 Program National Center for Advancing Translational Sciences [NCATS] NIH Chemical Genomics Center [NCGC] U.S. Environmental Protection Agency [EPA] National Institutes of Environmental Health Sciences [NIEHS] National Toxicology Program [NTP] U.S. Food and Drug Administration [FDA] Tox21 Assay Overview: The vitamin D receptor (VDR), a member of nuclear hormone receptor superfamily, plays a critical role in calcium homeostasis and bone metabolism. It is also involved in cell differentiation and growth, and thrombogenicity.
# Tox21 Assay Protocol Summary: VDR-bla cells were dispensed at 2,000 cells/5 uL of assay medium per well into black wall/clear-bottom 1536-well plates using a Multidrop Combi (Thermo Fisher Scientific, Waltham, MA) dispenser. After the assay plates were incubated at a 37C and 5% CO2 for 4 h, 23 nL of compounds dissolved in DMSO, positive controls or DMSO only was transferred to the assay plate by a Pintool station (Kalypsys, San Diego, CA), followed by addition of 1 uL of 1alpha, 25-Dihydroxy Vitamin D3 (3 nM, final concentration in the wells) using a Bioraptr Flying Reagent Dispenser (FRD) workstation (Beckman Coulter, Indianapolis, IN). The plates were incubated at 37C and 5% CO2 for 16 h, and then 1 uL of LiveBLAzerTM B/G FRET substrate was added using a Bioraptr FRD. The plates were incubated at room temperature for 2 h and fluorescence intensity was measured by an Envision plate reader (PerkinElmer, Shelton, CT).
row,SMILES,outcome
1,NS(=O)(=O)c1ccc(N2CCCCS2(=O)=O)cc1,inactive
2,NC(=O)C(c1ccccc1)(c1ccccc1)[C@@H]1CCN(CCc2ccc3c(c2)CCO3)C1,inactive
3,CC(C)C[C@H]1C(=O)N2CCC[C@H]2[C@]2(O)O[C@](NC(=O)[C@@H]3C=C4c5cccc6[nH]c(Br)c(c56)C[C@H]4N(C)C3)(C(C)C)C(=O)N12,inactive
4,Nc1cc(C(=O)O)c(O)c(S(=O)(=O)O)c1,inactive
5,C#C[C@]1(O)CC[C@H]2[C@@H]3CCc4cc(OC5CCCC5)ccc4[C@H]3CC[C@@]21C,inactive
6,CCOC(=O)C(O)c1ccccc1 (stereo not given),inactive
7,CN(C)C(=O)NC1(c2ccccc2)CCN(CC[C@@]2(c3ccc(F)c(F)c3)CN(C(=O)c3ccccc3)CCO2)CC1,inactive
8,CN(C)c1ccc(CCO)cc1,inactive
9,C/C=C/C=C/CO,inactive
10,O=CC1CC=CCC1 (stereo not given),inactive
11,CC1(c2ccccc2)OC(C(=O)O)=CC1=O (stereo not given),inactive
12,O=P(O)(OCc1ccccc1)OCc1ccccc1,inactive
13,Cc1cc(N)c2cc(NC(=O)Nc3ccc4nc(C)cc(N)c4c3)ccc2n1,inactive
14,C[Si](C)(CCCN)O[Si](C)(C)CCCN,inactive
15,CCCCc1ncc(/C=C(\Cc2cccs2)C(=O)O)n1Cc1ccc(C(=O)O)cc1,inactive
16,ClCCOCCOCCCl,inactive
17,O=C1OC(CN2CCOCC2)CN1/N=C/c1ccc([N+](=O)[O-])o1 (stereo not given),inactive
18,CCC(C)(C)CC,inactive
19,COCC(C)OC(C)=O (stereo not given),inactive
20,O=[N+]([O-])c1cccc(S(=O)(=O)O)c1,inactive

row,SMILES,outcome
1,NCC(=O)O,inactive
2,C=C(C)C(=O)OCC,inactive
3,OCCN1CCN(CCCN2c3ccccc3C=Cc3ccccc32)CC1,inactive
4,Cc1cccc(C)c1OCC(=O)N[C@@H](Cc1ccccc1)[C@@H](O)C[C@H](Cc1ccccc1)NC(=O)[C@H](C(C)C)N1CCCNC1=O,inactive
5,CN(C)CCN(Cc1ccc(Cl)cc1)c1ccccn1,inactive
6,CC[N+]1(CC)CCC(=C(c2ccccc2)c2ccccc2)C1C (stereo not given),inactive
7,CCCCCCCCCc1ccc(OCCOCCO)cc1,inactive
8,CCN(CC)CCNC(=O)c1cc(Br)c(N)cc1OC,inactive
9,CN(C)c1ccc(C(c2ccccc2)c2ccc(N(C)C)cc2)cc1,inactive
10,CNC(=O)CN(CCN(CCN(CC(=O)[O-])CC(=O)NC)CC(=O)[O-])CC(=O)[O-].O.[Gd+3],inactive
11,O=C1OC(=O)C2C3C=CC(C3)C12 (stereo not given),inactive
12,CCOc1ccc(N)c([N+](=O)[O-])c1,inactive
13,O=C1C(O)=C(O)C(=O)C(O)=C1O,inactive
14,COc1cc2c(cc1OC)C(C(C(=O)N(CCc1ccc(OC)c(OC)c1OC)CCc1ccc(OC)c(OC)c1OC)c1ccccc1)=NCC2 (stereo not given),inactive
15,COc1ccc(C(=O)c2ccc(OC)cc2O)c(O)c1,inactive
16,CCOC(=O)C(F)(F)F,inactive
17,CCCCCCCN,inactive
18,C[C@@H]1C[C@H]2O[C@@]3(O[C@@H]2C(C)(C)O)[C@H](O)[C@@]2(C)[C@@H]4CC[C@H]5C(C)(C)[C@@H](O[C@@H]6OC[C@@H](O)[C@H](O)[C@H]6O)CC[C@@]56C[C@@]46CC[C@]2(C)[C@@H]13,inactive
19,CCCCC(=O)OCC(=O)[C@H]1[C@H](C)C[C@H]2[C@@H]3C[C@H](F)C4=CC(=O)C=C[C@]4(C)[C@@]3(F)[C@@H](O)C[C@@]21C,inactive
20,CCCCCCCCCCCCCCCCCCOS(=O)(=O)O,inactive
